# Most compounds without a hit are left out; they make up all but 4.7% or so of the library.
# HSP90 refold inh: blocks HSP90-mediated luciferase refolding in reticulocyte lysate | Rabbit reticulocyte lysate, luciferase refolding luminescence, 3 h | AID 1789 | inhibition, % at 5.6 µM | actives 0.91% (n = 290,000);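 active means inhibition above the screen-wide mean plus 3 SD, computed separately per campaign, cut at about 16% in these data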;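 further: inhibitors lower the luminescence because luciferase stays unfolded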
# EBV LMP1 NFkB: inhibitors of Epstein-Barr LMP1-induced NF-kappaB reporter; AID 504558; inhibition, % at 12.5 µM; LMP1-induced NF-kappaB luciferase reporter cells, luminescence; actives 0.69% (n = 350,000); in the data active means inhibition above about 41%; inconclusive means no clear call, values can overlap the other calls
# HSF1 inhib: HSF1 inhibition. activity change, negative = inhibition, % at 7.5 µM (by protocol). actives 0.77% (n = 300,000). NIH3T3-HGL HSE-luciferase, MG132-induced, luminescence 8 h; stronger effect = lower value. AID 2098;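 active means more than half of replicate wells show activity change below -50%, luminescence cut by over half; inconclusive means some wells, but at most half, below -50%; inactive means no replicate well below -50%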;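 further: luciferase reports HSF-1 transcriptional activity via heat shock element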
# HSF-1 act: increases HSF-1 driven luciferase reporter signal. NIH3T3-HGL HSF-1 luciferase reporter, MG132, 8 h; 100% = twice DMSO control signal. activation, % at 9 µM. actives 1.7% (n = 300,000);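 active means mean replicate activation of at least 50% with a set share of replicates each reaching 50%; inconclusive means only one of those two conditions met; inactive means mean below 50% and too few replicates reaching it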
# TWEAK-Fn14 inh: blocks TWEAK-Fn14 interaction in a reporter cell assay. TWEAK-stimulated Fn14 reporter cells, luciferase luminescence, 8 h. inhibition, % at 10 µM. actives 2% (n = 360,000). AID 1159606; in the data active means inhibition above about 50%
# TROY signal inh: inhibitors of TROY-dependent NF-kB signaling. AID 1347056. inhibition, % at 10 µM. actives 0.98% (n = 360,000). Q293 LMP1-TROYcd NF-kB luciferase reporter, 4 h;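 active means compounds whose plate-normalised and pattern-corrected inhibition of the luciferase reporter signal at the single screening dose is 50% or more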
# HSP90 confirm: confirmation of HSP90 inhibitors | actives 64% (n = 2,300) | shares compounds with HSP90 refold inh | inhibition, % at 5.9 µM | rabbit reticulocyte lysate, luciferase refolding luminescence, 3 h; in the data active means inhibition above about 18%
# luciferase ctr: firefly luciferase inhibition, HSP90 counter-screen; shares compounds with HSP90 refold inh; purified native firefly luciferase, luminescence; inhibition, % at 5.9 µM; actives 48% (n = 2,300); AID 1847;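 active means inhibition above the mean inhibition of all tested sample wells plus 3 SD, cut at about 10% in these data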
# Target sequence (P08659 whole entry, looked up): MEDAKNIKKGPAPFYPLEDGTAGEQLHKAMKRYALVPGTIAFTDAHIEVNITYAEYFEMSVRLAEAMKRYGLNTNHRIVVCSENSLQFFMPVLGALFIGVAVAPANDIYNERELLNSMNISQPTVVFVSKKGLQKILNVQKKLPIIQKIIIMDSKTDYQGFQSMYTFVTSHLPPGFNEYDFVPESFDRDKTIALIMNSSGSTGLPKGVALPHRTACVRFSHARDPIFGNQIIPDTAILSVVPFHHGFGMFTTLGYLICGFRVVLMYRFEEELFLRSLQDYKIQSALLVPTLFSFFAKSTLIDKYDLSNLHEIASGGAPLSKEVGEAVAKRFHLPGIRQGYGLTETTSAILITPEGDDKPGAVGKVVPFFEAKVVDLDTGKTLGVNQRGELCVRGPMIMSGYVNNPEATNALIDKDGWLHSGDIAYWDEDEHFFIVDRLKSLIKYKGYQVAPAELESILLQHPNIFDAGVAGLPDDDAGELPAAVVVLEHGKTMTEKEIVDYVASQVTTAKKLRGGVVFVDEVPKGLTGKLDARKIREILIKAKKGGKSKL
# A number is an active result; - = inactive; ? = inconclusive; . = no result shown.
SMILES,HSP90 refold inh,EBV LMP1 NFkB,HSF1 inhib,HSF-1 act,TWEAK-Fn14 inh,TROY signal inh,HSP90 confirm,luciferase ctr
Cc1ccc2nc(-c3ccc(O)c(O)c3)cn2c1,30,-,-,-,69,-,41,9.7
Cc1ccc(C(=O)O/N=C(\N)c2ccccn2)c(C)c1,91.6,87.0,-89.1,-,103.9,87.3,96.9,93.6
O=C(c1ccc(CSc2nc3ccncc3[nH]2)cc1)N1CCCCCC1,27,-,-,-,-,-,51,27
CCN(CC)CCn1c(=S)[nH]c2ccc(Cl)cc2c1=O,45,-,-,-,-,-,-,-
O=C1NC(Cc2ccccc2)c2nc3ccc(F)cc3c(=O)n2-c2ncccc21 (stereo not given),.,-,.,.,-,-,.,.
COc1ccc(-c2ccn(-c3cccc(F)n3)n2)cc1,22,-,.,.,56,-,33,18
COc1cccc(/C=N/NC(=S)Nc2cccc(C(=O)O)c2)c1O,25,-,-,-,-,-,50,27
COc1cc(/C=C/c2ccc3cccc(O)c3n2)cc(OC)c1OC,-,-,-,-,-,-,.,.
O=C(CSc1nc2ccccc2c(=O)n1NC(=O)c1ccccc1)c1ccc(Cl)cc1,24.4,-,-,-,-,-,-,-
Cc1ccc(C(=O)Nc2nc3ccccc3[nH]2)cc1,86.0,63.4,-,-,97.4,71.2,89.3,84.5
CCC(C(=O)NC(C)CCc1ccco1)n1nc(C)n2c(cc3occc32)c1=O (stereo not given),-,-,-,-,-,-,.,.
Cn1c(NCCOc2ccccc2Cl)nc2cc(-c3ccc(F)cc3)sc2c1=O,.,.,.,.,-,-,.,.
N#CCCN(Cc1cccnc1)C(=S)NCc1ccco1,61,-,.,.,-,-,-,-
O=C(Nc1ccc2c(c1)OCCO2)c1cc2ccccc2o1,24,-,-,61,-,-,39,26
O=C(Nc1nc2ccccc2s1)c1ccc([N+](=O)[O-])o1,-,-,-,-,-,-,.,.
COc1ccccc1C1CCN(Cc2ccc(Cl)cc2Cl)CC1,17,-,-,-,-,-,-,-
CCCc1[nH]nc2c1C(c1cccc(OC)c1)C(C#N)=C(N)O2 (stereo not given),-,-,-,-,-,-,.,.
Cc1ccc2nc(-c3ccccc3)cn2c1,86,72,-,-,105,85,92,83
CCCNC(=O)C1(C)CCN(Cc2cc(-c3ccccc3)on2)C1 (stereo not given),.,.,.,.,-,-,.,.
COc1ccccc1N(Cc1ccccc1)S(=O)(=O)c1cccc(C(=O)Nc2cc(C)ccn2)c1,38.3,-,-,-,66.2,55.2,57.7,40.8
COc1ccccc1CNC(=O)COc1cc(O)c2c(c1)OC(C)(C)CC2=O,.,.,.,.,-,-,.,.
COc1cccc(/C=N/NC(=O)c2[nH]c(C)c(C(=O)N/N=C/c3cccc(OC)c3O)c2C)c1O,32,-,-,-,-,-,-,-
CCCC(=NC(C)CC)C1=C(O)CC(c2ccccc2)CC1=O (stereo not given),24,-,-,-,-,-,-,-
NC(=S)N/N=C/c1ccc(-c2ccccc2)o1,-,-,-,-,-,-,.,.
CCOC(=O)N(C)c1c(CC)nc2c(OCc3ccccc3C)cccn12,.,.,.,.,-,-,.,.
SMILES,HSP90 refold inh,EBV LMP1 NFkB,HSF1 inhib,HSF-1 act,TWEAK-Fn14 inh,TROY signal inh,HSP90 confirm,luciferase ctr
CC1ON=C(c2cccc3ccccc23)N(C)C1=O (stereo not given),.,.,.,.,-,-,.,.
COc1ccc(C(=O)Nc2nc3ccccc3[nH]2)cc1,74.0,55.4,-,-,89.0,68.9,85.6,79.9
CCCC(C(=O)NCCC(C)C)N(Cc1ccccc1Cl)C(=O)c1snc(C(N)=O)c1N (stereo not given),17,-,-,-,-,-,-,-
CCCCNC(=O)C1(C)CCN1C(=O)c1ccc(OC)c(F)c1 (stereo not given),.,.,.,.,-,-,.,.
C/C(=N\NS(=O)(=O)c1ccc(C)c([N+](=O)[O-])c1)c1cc2ccccc2o1,-,-,-,-,-,-,.,.
COc1ccc(-c2cn3cc(C(F)(F)F)cc(Cl)c3n2)cc1,-,-,-,-,-,-,.,.
OCCNc1ncnc2c1ncn2[C@H]1CN(Cc2ccc3c(c2)OCO3)C[C@@H](CO)O1,.,.,.,.,-,-,.,.
CCCCNC(=O)C1(C)CCN1C(=O)c1ccc2ccccc2n1 (stereo not given),.,.,.,.,-,-,.,.
O=C(NC(=S)Nc1cccc(O)c1)C12CC3CC(CC(C3)C1)C2,.,-,.,.,-,-,.,.
O=S1(=O)CC(N2CCN(CC3CC3)CC2)CN1C1CCCCC1 (stereo not given),.,.,.,.,-,-,.,.
N/C(=N\OC(=O)c1ccccc1Cl)c1ccccn1,72.7,65.2,-,-,102.0,70.1,67.6,88.6
O=C1C=CC(=NN=C(c2ccccc2)c2ccccc2)C=C1,.,.,.,.,-,-,.,.
Cc1ccccc1C(=O)O/N=C(\N)c1ccccc1,23.7,-,-,-,-,-,49.0,76.9
Cc1cc(N)n(-c2nc3ccccc3s2)n1,-,-,?,-,-,-,.,.
Cc1c(N2C(=O)/C(=C\c3ccccc3O)SC2=S)c(=O)n(-c2ccccc2)n1C,-,-,-,-,-,-,.,.
O=C(NC1=NCCS1)c1cc2ccccc2o1,34,?,-,-,82,-,56,47
Cc1cc(C(=O)N/N=C/c2ccc3ccccc3c2)n[nH]1,36,-,.,.,-,-,-,-
O=c1cc(CN2CCCC2)c2c(ccc3ccccc32)o1,.,.,.,.,-,-,.,.
Cc1cc2ncc(-c3cccs3)nc2cc1C,35,-,-,-,71,-,61,59
Cc1ccc(-c2csc3nc[nH]c(=O)c23)cc1,-,-,-,-,-,-,.,.
NS(=O)(=O)c1ccc(CNC(=O)/C=C/c2ccc(S(=O)(=O)N3CCOCC3)cc2)cc1,-,-,-,-,-,-,.,.
CN1OC[C@@H]2CN(Cc3ccccc3)[C@H](c3cccc(-c4ccccc4)c3)C[C@@H]21,.,-,.,.,-,-,.,.
O=C(O)CSc1nnc(NC(=O)c2ccc3c(c2)OCO3)s1,25.9,-,-,-,-,-,26.2,-
COc1ccccc1C(=O)Nc1nc2ccccc2[nH]1,98,88,-83,-,107,89,97,92
COc1ccc(C(=O)Nc2ccccc2C(=O)N/N=C/c2cccc3ccccc23)cc1,35,-,-72,-,78,-,80,51
COc1cccc(NC(=S)NC(=O)/C=C/c2ccc(F)cc2)c1,-,-,-,-,-,-,.,.
O=S(=O)(c1ccccc1)n1cc(-c2cccc3nccn23)c2ccccc21,.,.,.,.,-,-,.,.

# Assay outcomes: PubChem BioAssay, several laboratories
